Compound activity (PubChem)
The entries come from a sample that favours hits as a whole.
BoNT-F LC inh: inhibitors of Botulinum neurotoxin F light chain protease | Multiplex microsphere protease cleavage assay, flow cytometry | inhibition, % at 10 µM | 0.22% of 360,000 active | AID 588497; in the data active = inhibition above about 35%, passing the limit was not always enough; inconclusive = no clear call, values can overlap the other calls
Anthrax LF prot: anthrax lethal factor protease inhibition; P15917; AID 588501; inhibition, % at 10 µM; 0.12% of 360,000 active; multiplex microsphere protease cleavage assay, LF
TcdB GH inh: inhibitors of Clostridioides difficile toxin B glycohydrolase. P18177. TcdB glycohydrolase enzymatic assay, plate reader. inhibition, % at 9.99 µM. 0.24% of 350,000 active. AID 652162; in the data active = inhibition above about 10%
Bead autofluor: flagged as autofluorescent in microsphere protease counterscreen; compound autofluorescence counterscreen, microsphere flow cytometry; hits give high values; fluorescence intensity (test concentration not listed); 3.1% of 360,000 active; AID 624483; in the data active = fluorescence intensity above about 16000; inconclusive = no clear call, values can overlap the other calls
BoNT A protease: BoNT A light chain protease inhibition. multiplex microsphere protease substrate cleavage, flow cytometry. inhibition, % at 10 µM. 0.17% of 360,000 active. AID 588499
Numbers stand for hits; n = inactive; u = inconclusive; x = no result shown. Rule as the data show it, unless noted: active = inhibition above about 30%; inconclusive = no clear call, values can overlap the other calls; inactive = below that.

SMILES	BoNT-F LC inh	Anthrax LF prot	TcdB GH inh	Bead autofluor	BoNT A protease
COc1ccc(CN(CC2CCCO2)S(=O)(=O)c2ccc(C(=O)O)cc2)cc1OC (stereo unspecified)	n	n	x	23567	n
NC1=NC(=O)C(=Cc2ccccc2)S1	n	n	n	n	n
O=C(CSc1nc2ccccc2s1)NC(=O)NCc1ccco1	n	n	x	22313	n
CCOc1cc(C(=O)NCc2ccc(-c3nc4ccccc4o3)cc2)cc(OCC)c1OCC	n	n	x	16439	n
O=C1CCc2cc(S(=O)(=O)N3CCN(c4cccc(Cl)c4)CC3)ccc2N1	n	n	x	17938	n
Cc1ccc(C(=O)O/N=C/c2c(C(F)(F)F)nn(C)c2Sc2ccc(Cl)cc2)cc1	n	n	x	n	n
COc1ccc(NC(=O)Nc2ccc3c(c2)C(=O)N([C@H](C)CO)C[C@@H](C)[C@H](CN(C)S(=O)(=O)c2ccccc2)O3)cc1	x	x	n	x	x
Cc1nnc(NC(=O)Cc2ccc(OCc3c(C)noc3C)cc2)s1	n	n	x	17361	n
CN1CCc2ccccc2C1C1CCNCC1 (stereo unspecified)	n	n	x	24213	n
COc1ccc(/C(O)=C(\C#N)c2nc3ccccc3n2C)cc1OC	n	n	x	21521	u
CCSc1nc2ccccc2n1CCOc1ccccc1	u	n	x	n	n
CC(SCc1ccccc1)C(=O)Nc1ccc2c(c1)OCO2 (stereo unspecified)	n	n	x	16775	n
O=C(Cc1ccc(F)cc1)c1ccc(O)cc1O	n	n	x	19761	n
Cc1nn(Cc2ccc(Cl)c(Cl)c2)c(C)c1NC(=O)c1cc(-c2ccc3c(c2)OCO3)on1	n	n	x	19313	u
CC(=O)Nc1cccc(C(=O)N/N=C/c2cccc(C)n2)c1	45.5	n	n	n	n
COCC(=O)N(C)C[C@@H]1Oc2ncc(C3=CCCCC3)cc2C(=O)N([C@@H](C)CO)C[C@H]1C	x	x	n	x	x
CCCCOC(=O)Nc1cccc(C(C)=O)c1	n	n	x	16653	n
Cc1noc(C)c1COc1ccc(CC(=O)NCCc2ccccc2)cc1	n	n	x	n	n
CCC(Oc1cc(Cl)ccc1Cl)C(=O)NN1C(=O)C2C3CCC(C3=C(C)C)C2C1=O (stereo unspecified)	35.4	n	x	n	n
Cc1ccc(S(=O)(=O)n2nc(-c3ccc(Cl)cc3)nc2NCc2ccco2)cc1	n	n	x	23333	u
CCCn1nc(NC(=O)c2ccncc2)c2cc3ccccc3nc21	n	n	x	n	n
Cc1cccc(NC(=O)C2CCCN(C(=O)NC3CCCCC3)C2)c1C (stereo unspecified)	n	n	x	22986	n
Cc1ccc(NNC(=O)c2ccno2)cc1Cl	n	n	73	n	n
COc1ccc(OC)c(/C=C2\SC(=S)N(Cc3cccnc3)C2=O)c1	n	n	x	n	42
Cn1c(=O)c2c(ncn2Cc2ccc(Cl)c(Cl)c2)n(C)c1=O	n	n	x	19612	u
SMILES	BoNT-F LC inh	Anthrax LF prot	TcdB GH inh	Bead autofluor	BoNT A protease
CC(=O)CSc1nc2ccc(Nc3nc(N4CCOCC4)nc(N4CCOCC4)n3)cc2s1	n	n	x	16232	n
O=c1[nH]c(-c2ccc(O)cc2)nc2scc(-c3cccs3)c12	n	n	n	n	n
CCN(CC)c1nc2n(c(=O)n1)CCN2CC	n	n	x	21466	n
Cc1ccccc1NC(=O)CN1C(=O)NC2(CCCCC2)C1=O	n	n	x	n	n
O=C(NCc1ccccc1)c1c[nH]c2cc3c(cc2c1=O)OCCO3	n	n	x	16706	n
C[C@@H]1CN([C@@H](C)CO)C(=O)c2cccc(NC(=O)Nc3ccc(C(F)(F)F)cc3)c2O[C@H]1CN(C)Cc1ccc(Cl)c(Cl)c1	x	x	n	x	x
c1ccc(Nc2nc(N3CCCCC3)nc(N3CCCCC3)n2)cc1	n	n	x	n	n
COCC(=O)Nc1ccc2c(c1)C(=O)N(C)C[C@H](OC)[C@@H](C)CN(CC1CCCCC1)[C@@H](C)CO2	x	x	n	x	x
O=C1c2ccccc2S(=O)(=O)N1CCOc1ccc(F)cc1	n	n	x	24481	n
Cc1ccc(-n2c(O)c(C=Nc3ccc4c(c3)OCO4)c3ccccc3c2=O)cc1C	n	n	x	22790	n
Cc1ccc(S(=O)(=O)Nc2ccc3c(c2)CC(=O)N([C@@H](C)CO)C[C@@H](C)[C@H](CN(C)S(=O)(=O)c2cccs2)O3)cc1	x	x	n	x	x
COc1ccc2c(C)cc(N3CCCCCC3)nc2c1	n	n	n	n	n
